Most compounds without a hit are left out; they make up all but 6.9% or so of the library.
PLK1 PBD block: qHTS for Inhibitors of PLK1-PDB (polo-like kinase 1 - polo-box domain): Primary Screen; Serine/threonine-protein kinase PLK1 (Homo sapiens), P53350; Plk1 PBD binding of FITC phosphopeptide, fluorescence polarization; Potency, µM, for inactives: max response, negative = inhibition, usual class: inhibitors; 360,000 compounds, 2.8% hits; AID 720504, 2013; note: series mostly up to about 57 µM; % is set by controls: 0 for no effect and ±100 for the full control effect; nearly all actives have a fitted effect of over 65% in size
JMJD2A Tudor inh: qHTS Assay for Inhibitors of JMJD2A-Tudor Domain | Lysine-specific demethylase 4A (Homo sapiens), O75164 | AlphaScreen JMJD2A-Tudor / H3K4me3 peptide binding | Potency, µM (titrated, usually from 114 µM), for the others: top-dose activity change, negative = inhibition, most hits filed as inhibitors | 390,000 compounds, 4.4% hits | AID 504339, 2011; note: % is set by controls: 0 for no effect and ±100 for the full control effect; nearly all actives have a fitted effect of over 50% in size
HP1b chromo inh: HTS for Inhibitors of HP1-beta Chromodomain Interactions with Methylated Histone Tails; AlphaScreen HP1-beta / biotin-H3K9me3 peptide binding; Potency, µM (series often up to 114 µM), for inactives: at the highest dose activity change, negative = inhibition, actives largely listed as inhibitors; 390,000 compounds, 0.56% hits; AID 540317, 2011; note: nearly all actives have a fitted effect of over 70% in size
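HP1-beta protein (50 nM final) preincubated 30 min at room temperature with biotinylated H3(1-18)K9me3 peptide (50 nM) in PBS pH 7.4, 0.01% Tween-20, then compound added for 30 min. AlphaScreen streptavidin donor/nickel chelate acceptor beads (10 ug/mL final), 30 min dark, luminescence read.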
BAZ2B inh: qHTS Assay for Inhibitors of BAZ2B. 360,000 compounds, 4.4% hits. AlphaScreen BAZ2B-H3K14Ac peptide displacement. Bromodomain adjacent to zinc finger domain protein 2B (Homo sapiens), Q9UIF8. Potency, µM (series often up to 114 µM), for inactives: at the highest dose activity change, negative = inhibition, actives largely listed as inhibitors; note: % is set by controls: 0 for no effect and ±100 for the full control effect; nearly all actives have a fitted effect of over 60% in size
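Multi-concentration screen (max 110 uM) measuring displacement of acetylated histone H3 peptide from BAZ2B by AlphaScreen, using 50 nM protein, 50 nM peptide and 10 ug/mL streptavidin donor plus Ni-chelate acceptor beads.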
L3MBTL1 block: qHTS Assay for the Inhibitors of L3MBTL1; Lethal(3)malignant brain tumor-like protein 1 (Homo sapiens), Q9Y468; AlphaScreen L3MBTL1–H3K9me1 peptide binding; Potency, µM (doses to about 57.1 µM), inactives show at the top dose activity, negative = inhibition, usual class: inhibitors; 230,000 compounds, 0.66% hits; AID 485360, 2010; note: % is set by controls: 0 for no effect and ±100 for the full control effect; nearly all actives have a fitted effect of over 60% in size
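AlphaScreen assay: L3MBTL1 (50 nM final) was preincubated 30 min at room temperature with biotinylated H3(1-15)K9me1 peptide (75 nM final), then 30 min with library compounds; streptavidin donor and nickel chelate acceptor beads (10 ug/mL final) added, 30 min dark.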
VDR inh: Inhibitors of the vitamin D receptor (VDR): qHTS; Vitamin D3 receptor (Homo sapiens), P11473; VDR-SRC2-3 peptide fluorescence polarization, 2 h; Potency, µM, for the others: max response, negative = inhibition, actives largely listed as inhibitors; 400,000 compounds, 0.93% hits; AID 504847, 2011; note: % is set by controls: 0 for no effect and ±100 for the full control effect
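VDR–SRC2-3 interaction, FP format. Cmpds 23 nl via pintool, brief spin, 2 h ambient incubation.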
Starred values were filed as active, the others as inactive; ? = inconclusive; / = no result given; [ ] = dose if it differs, or a comment. Calls come from the whole dose curve; as a rule, active = well fitted curve in the direction sought with a large enough effect; inconclusive = small, poorly fitted or top-dose-only effect, or another doubt; inactive = no such curve, though single readings can be large; an effect the other way counts as inactive or inconclusive. Potency is the fitted concentration of half-maximal effect.

SMILES	PLK1 PBD block	JMJD2A Tudor inh	HP1b chromo inh	BAZ2B inh	L3MBTL1 block	VDR inh
CCC(=O)Oc1ccc(C/C(=N\O)c2ccc(O)cc2O)o1	?	?	17%	?	32µM*	9%
CCS(=O)(=O)c1ccc2c(c1)N(S(C)(=O)=O)CC(C(=O)NC1CC1)O2 (stereo unspecified)	-2%	2%	31%	1%[57.1 µM]	1%	4%
NC(=O)c1ccccc1NC(=O)Cn1nc(Cc2cccnc2)c2ccccc2c1=O	/	-32%	9%	-19%	/	-2%
COc1cccc(CC(NC(C)=O)C(=O)NC2CCN(C(=O)c3ccc(Cl)cc3)CC2)c1OC (stereo unspecified)	-7%	-11%	14%[57 µM]	-7%	/	17%
CCc1ccccc1NC(=O)CN(Cc1ccccc1)S(=O)(=O)c1ccc(Br)cc1	/	-12%	28%	2%	/	-14%
COc1ccccc1N1CCN(/N=C/c2c(C)nn(-c3ccccc3)c2C)CC1	-6%	40µM*	18µM*	28µM*	?	-9%
O=C(O)c1cc([N+](=O)[O-])ccc1-c1ccc([N+](=O)[O-])cc1C(=O)O	-19%	/	/	/	/	/
CCOc1ccc(Nc2nc(N3CCCC3)nc(N3CCN(c4ccc(OC)cc4)CC3)n2)cc1	3%	-13%	-2%	-35%	/	-25%
COc1ccc(Cn2ncc3c4sc(C)cc4n(C)c3c2=O)cc1F	/	-3%	/	/	/	/
COc1ccccc1CN1CC[C@@]2(CCCN(C(=O)c3cccn3C)C2)C1	/	/	/	/	/	-4%
CC(=O)Nc1c(S(=O)(=O)c2ccccc2)c2nc3ccccc3nc2n1Cc1ccccc1	-4%	-8%	55%	10%	2%	10%
CCCCC(CC)COC(=O)c1ccccc1O (stereo unspecified)	/	/	/	/	/	9%
NS(=O)(=O)c1ccc(NC(=S)N2CCN(c3cccc(Cl)c3)CC2)cc1	17µM*	-2%	-19%	2%	-4%	-26%
Cc1ccc(O)c(NC(=O)c2cc([N+](=O)[O-])ccc2Cl)c1	-6%	-17%	-2%	-2%	-19%	-2%
N#CC1=C(Nc2ccccc2Cl)SC(c2ccncc2)NC1=O (stereo unspecified)	27µM*	/	/	/	/	/
CC1=CN2C(=N)/C(=C/c3ccc(Sc4ccc(C)cc4)o3)C(=O)N=C2S1	-4%	-23%	28µM*	22µM*	?	5%
C/C(=N\O)C(C)/[N+]([O-])=C/c1nc(C)c(C)n1O (stereo unspecified)	-11%	7.1µM*	5%	/	/	4%
COc1ccc(/C=C2/SC(=S)N(CCCC(=O)N3CCN(C)CC3)C2=O)cc1	-1%	?	?	32µM*	/	2%
O=C(Cn1nc2ccccc2n1)N/N=C/c1cc(Cl)cc([N+](=O)[O-])c1O	-22%	50µM*	-19%	20µM*	-5%	9%
O=C(c1ccccc1F)N1CCN(C(=O)C2CC2)CC1	-1%	-8%	9%	-31%	/	-6%
COc1cc2c(cc1OC)C(=Cc1ccc(N(C)C)cc1)C=C2	-5%	10µM*	10µM*	/	/	-2%
O=[N+]([O-])c1ccccc1/C=N/n1c(-c2cccnc2)n[nH]c1=S	-23%	2.2µM*	9%	-27%	9%	-3%
N#CC1=C2SCN(Cc3ccco3)CN2C(=O)CC1c1ccc(Cl)cc1 (stereo unspecified)	27µM*	?	?	/	-6%	?
N#CC1(C#N)CC(C=O)=C(N)C1(C#N)CC(=O)C12CC3CC(CC(C3)C1)C2 (stereo unspecified)	?	-34%	-6%	?	-12%	?

Screens deposited in PubChem by National Center for Advancing Translational Sciences (NCATS).
